Laboratory results: paper PMC5540273 (PLoS ONE, 2017)

How the values were obtained:
Settings in all cases: concentration: 1 μM, replicates: in singlicate; n = 1
LYN = tested on: LYN
LZK = tested on: T1, LZK
T1 construct: gene MAP3K13

MAK = tested on: MAK
MAP3K15 = tested on: MAP3K15
MAP3K1 = tested on: MAP3K1
MAP3K2 = tested on: MAP3K2
MAP3K3 = tested on: MAP3K3
MAP3K4 = tested on: MAP3K4
MAP4K2 = tested on: MAP4K2
MAP4K3 = tested on: MAP4K3
MAP4K4 = tested on: MAP4K4
MAP4K5 = tested on: MAP4K5
MAPKAPK2 = tested on: MAPKAPK2
MAPKAPK5 = tested on: MAPKAPK5
MARK1 = tested on: MARK1
MARK2 = tested on: MARK2
MARK3 = tested on: MARK3
MARK4 = tested on: MARK4
MAST1 = tested on: MAST1
MEK1 = tested on: T2, MEK1
T2 construct: gene MAP2K1
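Also: KINOMEscan kinase panel screen.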

SMILES | %Inh (LYN) [%] | %Inh (LZK) [%] | %Inh (MAK) [%] | %Inh (MAP3K15) [%] | %Inh (MAP3K1) [%] | %Inh (MAP3K2) [%] | %Inh (MAP3K3) [%] | %Inh (MAP3K4) [%] | %Inh (MAP4K2) [%] | %Inh (MAP4K3) [%] | %Inh (MAP4K4) [%] | %Inh (MAP4K5) [%] | %Inh (MAPKAPK2) [%] | %Inh (MAPKAPK5) [%] | %Inh (MARK1) [%] | %Inh (MARK2) [%] | %Inh (MARK3) [%] | %Inh (MARK4) [%] | %Inh (MAST1) [%] | %Inh (MEK1) [%]
CCn1c(-c2ccccn2)nc2cnccc21 [SB-736398] | 0 | 11 | 11 | 2 | 8 | 3 | 0 | 19 | 0 | 0 | 0 | 1 | 21 | 0 | 0 | 0 | 3 | 8 | 47 | 0
COc1cc(Nc2nccc(N3CCC(NC(=O)Nc4cc(C)ccc4C)C3)n2)cc(OC)c1OC (stereo not drawn) [GSK1379762] | 6 | 0 | 54 | 17 | 16 | 0 | 0 | 12 | 0 | 0 | 0 | 0 | 10 | 0 | 0 | 0 | 8 | 9 | 2 | 0
Cc1nnc(-c2ccc3occ(-c4ccc(S(C)=O)cc4)c3c2)[nH]1 (stereo not drawn) | 18 | 0 | 0 | 10 | 24 | 1 | 0 | 2 | 0 | 11 | 0 | 0 | 0 | 20 | 21 | 22 | 0 | 19 | 7 | 8
Nc1nc(-c2nccs2)c(-c2ccnc3ccccc23)s1 [GW693542] | 3 | 3 | 46 | 0 | 13 | 0 | 0 | 27 | 0 | 0 | 4 | 0 | 28 | 0 | 0 | 0 | 0 | 1 | 0 | 0
CC(C)(C)c1ccc(C(=O)Nc2cn3cc(Cl)ccc3n2)cc1 | 8 | 0 | 15 | 1 | 0 | 45 | 0 | 0 | 0 | 0 | 2 | 2 | 0 | 0 | 0 | 78 | 0 | 0 | 0 | 24
Fc1cc(Cl)ccc1Nc1ccnc2cc(-c3ccc(CN4CCCCC4)o3)ccc12 [GW560116] | 0 | 7 | 52 | 0 | 0 | 0 | 0 | 0 | 0 | 0 | 0 | 0 | 0 | 0 | 0 | 0 | 0 | 0 | 43 | 4
COC(=O)c1c(-c2ccccc2)c2cc(OC)ccc2c(=O)n1Cc1ccccc1 | 32 | 0 | 33 | 0 | 24 | 0 | 11 | 12 | 0 | 0 | 0 | 0 | 10 | 0 | 19 | 21 | 0 | 22 | 20 | 0
Cc1cccc(-c2cc(Nc3ccncc3)c3ccccc3n2)n1 [GSK223675] | 0 | 0 | 22 | 0 | 5 | 0 | 0 | 21 | 0 | 0 | 0 | 0 | 13 | 0 | 0 | 0 | 0 | 0 | 0 | 0
Cn1ccc2ncnc(Oc3cccc(C(=O)Nc4ccccc4)c3)c21 | 9 | 0 | 8 | 0 | 0 | 11 | 0 | 0 | 2 | 15 | 8 | 0 | 0 | 12 | 13 | 0 | 0 | 6 | 35 | 1
